# Compound activity deposited in PubChem BioAssay by National Center for Advancing Translational Sciences (NCATS).
# BCR signal inh: inhibitors of chronic active B-cell receptor signaling; ABC-DLBCL IkBa-CBG/CBR reporter, luminescence ratio, 4 h; Potency, µM (highest dose often 46.1 µM), inactives show at the highest dose activity change, negative = inhibition, usual class: inhibitors; hit rate 0.05% among 340,000; AID 493014; active = well fitted inhibition curve with a large enough effect in the signal ratio, with a control signal flat, not every such curve was filed as active; inconclusive = small, poorly fitted or top-dose-only effect, or effect the other way, or a change in a side signal; the % refers to the signal ratio;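 also: potency is read from the fitted curve at half-maximal effect; plate controls were basal doxycycline-induced cells for no effect and cells given 10 µM MG132 for full effect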
#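 Concentration-response series (up to 46 uM) were applied to TMD8 dual-reporter cells for 4 h at 37C with doxycycline. Green/red ratio, after filter-overlap correction, defined %Activity; red signal alone was normalised to basal cells and zero luminescence.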
# KCNH2 3.1 block: blocks the human KCNH2 3.1 channel isoform. hit rate 0.95% among 340,000. U2OS KCNH2 3.1, thallium flux FluxOr; stronger effect = lower value. activity change, % (tested at about 1.8 µM);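 active = maximum activity change below -70%; inconclusive = maximum activity change from -70% to -50%; inactive = maximum activity change above -50%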;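 also: thallium influx rate constant from kinetic fluorescence after stimulation buffer; % is scaled to controls: 0 for no effect and ±100 for the full control effect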
#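 Measured as rate of thallium-driven FluxOr signal in transduced U2OS cells carrying the 3.1 channel, read kinetically for 2 min upon stimulation; values are rate constants scaled to DMSO control wells.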
# LDHA block: LDHA (human) enzyme inhibition | purified LDHA, NADH/diaphorase-resazurin fluorescence; stronger effect = lower value | hit rate 0.15% among 480,000 | P00338 | activity change, % (values are at about 110 or 230 µM); in the data active = activity change below about -30%; inconclusive = mostly about -25% to -30%;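 also: plate controls were DMSO wells for no effect and wells without enzyme for full effect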
#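 Enzyme activity of human lactate dehydrogenase 5 (2 nM; 0.06 mM NADH, 0.2 mM pyruvate, 5 min, RT) is measured via a resazurin/diaphorase fluorescence readout of residual NADH.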
# ALOX12 inh: inhibitors of human 12S-lipoxygenase ALOX12. P18054. purified 12hLO, xylenol orange hydroperoxide absorbance. Potency, µM (titrated, usually from 108 µM), without a hit: at the top dose activity change, negative = inhibition, actives largely listed as inhibitors. hit rate 1.1% among 580,000. AID 1671190; active = well fitted inhibition curve with a large enough effect; inconclusive = small, poorly fitted or top-dose-only effect, or another doubt; inactive = no such curve, though single readings can be large or run the other way; also: potency is read from the fitted curve at half-maximal effect; % is scaled to controls: 0 for no effect and ±100 for the full control effect
# Target sequence (P18054 whole entry, looked up): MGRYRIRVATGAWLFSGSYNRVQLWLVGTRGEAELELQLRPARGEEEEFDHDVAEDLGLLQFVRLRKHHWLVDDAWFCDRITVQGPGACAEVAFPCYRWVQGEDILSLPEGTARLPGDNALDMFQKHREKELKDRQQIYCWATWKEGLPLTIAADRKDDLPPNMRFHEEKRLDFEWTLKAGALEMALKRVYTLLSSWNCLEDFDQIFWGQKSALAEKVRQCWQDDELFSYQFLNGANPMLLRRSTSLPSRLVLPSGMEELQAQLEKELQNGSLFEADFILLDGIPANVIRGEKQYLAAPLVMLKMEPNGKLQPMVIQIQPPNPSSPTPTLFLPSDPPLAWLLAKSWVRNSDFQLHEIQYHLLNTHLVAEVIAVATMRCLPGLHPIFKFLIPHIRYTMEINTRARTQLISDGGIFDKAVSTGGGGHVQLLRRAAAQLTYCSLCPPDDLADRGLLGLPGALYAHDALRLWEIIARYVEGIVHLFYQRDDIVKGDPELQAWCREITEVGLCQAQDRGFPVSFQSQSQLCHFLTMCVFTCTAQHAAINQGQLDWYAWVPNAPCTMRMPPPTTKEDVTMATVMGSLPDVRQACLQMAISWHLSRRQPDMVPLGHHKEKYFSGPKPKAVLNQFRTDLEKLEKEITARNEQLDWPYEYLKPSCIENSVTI
#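 Hydroperoxide product was detected by ferrous iron/xylenol orange as the 573 to 405 nm absorbance ratio. Arachidonic acid at 40 uM (final) was turned over for 30 min at room temperature by 150 nM human 12hLO, pH 7.0 Hepes buffer, after 15 min compound preincubation.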
# hERG WT inh: KCNH2 (human, wildtype) channel inhibition. Q12809. U2OS, BacMam KCNH2, thallium flux FluxOr; stronger effect = lower value. activity change, % at 1.84 µM. hit rate 0.37% among 340,000;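 active = maximum activity change below -70%; inconclusive = maximum activity change between -70% and -50%; inactive = maximum activity change above -50%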; also: % is scaled to controls: 0 for no effect and ±100 for the full control effect
#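 U2OS cells were transduced with wild-type KCNH2 virus (2.03 x 10^8 / mL) for 4 h at room temperature, then cultured overnight at 37 C. Thallium flux was read with FluxOr dye. Rate constants were normalized to DMSO controls.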
# ClpP mod: qHTS Assay for Activators of ClpP | ATP-dependent Clp protease proteolytic subunit (Bacillus subtilis (strain 168)), P80244 | purified B. subtilis ClpP, FRET peptide cleavage, 20 min | Potency, µM (doses to about 57.5 µM), without a hit: at the top dose activity change, negative = active | hit rate 1.9% among 340,000; active = well fitted falling curve with a large enough effect; inconclusive = small, poorly fitted or top-dose-only effect; inactive = no such curve, though single readings can be large or run the other way; also: potency is read from the fitted curve at half-maximal effect; the source files actives as falling curves though it sought activators and does not explain the sign; nearly all actives have a fitted effect of over 65% in size
#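 Buffer: 100 mM Tris/HCl pH8, 100 mM KCl, 0.05% low protease BSA, 2.5% glycerol, 0.01% Tween-20. ClpP 10 microg/mL final; 20 min RT; delta FRET normalized to ADEP and DMSO controls.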
# * marks the source's active call; other numbers are inactive results; ? = inconclusive; . = not tested or not shown; ! = a repeat was not active; [ ] = another dose, or the depositor's remark. Most compounds without a hit are left out; they make up all but 3% or so of the library.
SMILES,BCR signal inh,KCNH2 3.1 block,LDHA block,ALOX12 inh,hERG WT inh,ClpP mod
CCOc1ccc(NC(=O)CN2CCN(CC(=O)Nc3cccc(F)c3)CC2)cc1,7.6%,-85.0*,-3.3,-15.7%,-19.7,-1.3%
O=C1CSC(c2cn(-c3ccccc3)nc2-c2ccccc2)N1Cc1ccco1 (stereo not given),?,-26.4,-1.2,44.7µM*,-1.9,0.7%
COc1ccc(-c2nc(CNS(=O)(=O)c3ccc(OC)c(OC)c3)cs2)cc1,0.8%,-114.0*,-2.3,-2.1%,3.7,-7.6%
CC1=CC(C)(C)N(C(=O)CCl)c2ccccc21,-7.4%,7.5,-0.8,-14.7%,-11.2,2.4%
Cc1ccc(NC2Sc3ccccc3NC2=O)cc1 (stereo not given),?,5.4,2.6,7.08µM*,-7.9,.
COc1cc(OC)c(C2=CCN(C(=O)COc3ccc(C)cc3Br)CC2)c(OC)c1,.,.,0.9,?,.,.
C=CCOc1ccccc1CN1CCC(Oc2cc(C(=O)NC3CC3)ccc2OC)CC1,5.4%,-76.9*,0.0,12.6%,-99.4*,?
CCc1ccc(-c2csc(/C(C#N)=C/Nc3cccc(C)c3C)n2)cc1,.,.,-3.9,?,.,.
COc1cc(-c2c(C#N)c(N)nc3c2c(C)nn3-c2ccc(C)c(C)c2)cc(OC)c1OC,-5.9%,2.5,6.6,-9.8%,1.5,25.1µM*
COC(=O)CSc1cc(SCC(=O)OC)c(C#N)c(SCC(=O)OC)c1,7.7%,0.5,-1.4,7.0%,-2.3,-3.6%
CSC1=NSC2=NC(=O)/C(=C/c3coc4ccc(O)cc4c3=O)C(=N)N12,?,.,6.0,17.8µM*,-9.0,-7.7%
COc1ccc(OC)c(NC(=O)c2cnc(Nc3ccccc3OC)c3ccccc23)c1,-5.4%,-20.2,-0.4,7.3%,1.2,35.5µM*
O=C(NCC1(N2CCCCC2)CCCCC1)C1CC(=O)N(c2ccc3c(c2)OCCO3)C1 (stereo not given),-3.6%,2.8,-2.6,-22.1%,11.2,8.91µM*
COc1ccc(CNc2oc(COc3ccccc3)nc2C#N)cc1,-24.1%,-78.3*,1.4,5.2%,-16.5,-0.6%
Cc1ccc(C2NNC(=O)C2NC(=O)c2ccccc2)cc1 (stereo not given),?,-1.6,-6.5,25.1µM*,0.8,-0.7%
CCCCCCCC1C(C#N)=C(N)SC(N)=C1C#N,.,.,-6.2,?,.,.
O=C(CC1CCCCC1)N1CCC2(CC1)NC(=O)N(c1cccc(F)c1)N2,.,.,.,2.82µM*,.,.
CC(C)COc1ccc(C(=O)OCC[N+]2(C)CCOCC2)cc1,.,.,5.6,5.62µM*,.,.
O=C(COc1ccc2ccc(=O)oc2c1)NC1CCCCC1,?,8.5,-2.0,?,0.7,10µM*
Cc1cc2oc(=O)cc(CN3CCCC3)c2cc1Cl,.,.,-1.2,6.31µM*,.,-4.7%
Cc1ccc(NC(=O)c2nc[nH]c2C(=O)Nc2ccc(C)cc2)cc1,0.3%,10.0,-9.2,7.1%,-192.3*,1.5%
Cc1ccc(C(=O)CSc2cc(C)[nH]c(=O)n2)cc1,-1.3%,-1.1,1.8,?,-2.6,-0.6%
CN(Cc1ccc2nsnc2c1)C(=O)c1cccc(-n2cnnc2)c1,.,.,.,37.2%,.,.
CCOC(=O)c1cc(-c2ccc(OC)cc2)nc2c1c(C)nn2CCC(N)=S,?,14.6,-2.7,39.8µM*,-3.2,.
COC(=O)C1=C(C)N=C2SC=C(CC(=O)NCCOc3ccccc3)N2C1c1cccc(OC)c1 (stereo not given),.,.,.,71.0%,.,.
SMILES,BCR signal inh,KCNH2 3.1 block,LDHA block,ALOX12 inh,hERG WT inh,ClpP mod
CCN1CCN(c2oc(COc3ccc(-c4ccccc4)cc3)nc2C#N)CC1,?,-71.2*,1.6,14.3%,28.7,0.2%
O=C1CCc2cc(S(=O)(=O)NCc3ccccc3)cc3c2N1CCC3,.,.,-7.4,?,.,.
COCCNC(=O)CCC(=O)N1Cc2cccc(OC)c2Oc2ncccc21,.,.,3.9,-4.1%,.,-0.7%
COc1ccc(-c2cc3ccccc3n2CC(O)CNCCO)cc1 (stereo not given),-3.8%,-2.1,-15.7,?,-1.6,11.2µM*
O=C1C=CC(=O)N1c1ccccc1N1C(=O)C=CC1=O,.,-192.7*,-9.0,-8.5%,-135.1*,.
Fc1cccc(-n2cc(CN3CC[C@H]4CC[C@@H](C3)N4)cn2)c1,.,.,.,-0.7%,.,.
COc1ccc(N2CCN(c3ccc(N4C(=O)COCC4=O)cc3[N+](=O)[O-])CC2)cc1,5.6%,7.7,-3.8,-1.5%,-7.3,28.2µM*
Fc1ccccc1NC(=S)NCCc1c[nH]c2ccccc12,.,.,3.6,?,.,.
Cc1nc2c(C#N)c(-c3ccc(Cl)cc3)ccn2n1,?,-0.4,-1.5,-12.2%,0.8,-21.5%
O=C(CSc1ccccc1)NCC(c1ccco1)N1CCCCC1 (stereo not given),2.6%,-5.8,2.5,3.6%,39.5,-4.2%
Cc1ccc2[nH]c(-c3ccc(Cl)cc3)c(C#N)c2c1,.,.,.,-10.2%,.,.
O=C(Nc1cccc2ccccc12)O[C@@H]1CO[C@H]2[C@@H]1OC[C@@H]2NS(=O)(=O)Cc1ccccc1,.,.,.,0.5%,.,.
COc1cccc(-c2cc(C(F)(F)F)nc(N3CCOCC3)n2)c1,10.6%,11.8,-0.9,64.3%,4.5,-28.9%
COc1cccc(COc2ccc3ccc(=O)oc3c2)c1,-7.7%,-74.5*,-16.1,6.7%,-4.0,3.5%
CCCN1C(=O)Cc2cc(C(=O)NC(C)c3ccc(OCC)cc3)ccc21 (stereo not given),.,.,.,48.0%,.,.
CCn1cc(C(=O)Nc2ccc(F)c(F)c2)cn1,?,-87.8*,-1.3,4.3%,-4.5,-3.7%
COc1ccc2c(c1)/C(=N/OC(=O)c1cc(Cl)ccc1SC)CCC2,.,.,7.3,?,.,.
Cc1ccc(N(C(=O)CNC(=O)c2ccco2)C(C(=O)NC2CCCCC2)c2cccnc2)cc1C (stereo not given),-3.2%,-7.6,-9.5,0.0%,-4.8,0.7%
CCOC(=O)C1(Cc2cccc(F)c2)CCN(Cc2cnc(C)s2)CC1,?,-0.6,-0.4,5.6%,-2.2,.
COC(=O)[C@@H]1Cc2ncn(C)c2CN1C(=O)CC(C)(C)CC(=O)O,.,.,.,9.0%[176 µM],.,.
S=C(NCc1ccccc1)N/N=C/c1ccccn1,.,.,-1.9,-28.6%,.,.
CCOc1ccc(Cc2n[nH]c(=S)n2N)cc1,-0.8%,14.4,-0.5,?,-4.6,-0.9%
